Experiments:
Assay in all cases: log2 ratio of Biotin-Ahx-Ub-VS probe labelling (fragment/DMSO); higher = less target engagement (more negative = stronger competition), active = hit call of the paper (q ≤ 0.05, log2 ratio ≤ -1)
Conditions in all cases: compound concentration: 200 uM; treatment time: 3 h
USP19 = biological target: T1, USP19 (UniProt O94966)
T1 sequence (whole entry): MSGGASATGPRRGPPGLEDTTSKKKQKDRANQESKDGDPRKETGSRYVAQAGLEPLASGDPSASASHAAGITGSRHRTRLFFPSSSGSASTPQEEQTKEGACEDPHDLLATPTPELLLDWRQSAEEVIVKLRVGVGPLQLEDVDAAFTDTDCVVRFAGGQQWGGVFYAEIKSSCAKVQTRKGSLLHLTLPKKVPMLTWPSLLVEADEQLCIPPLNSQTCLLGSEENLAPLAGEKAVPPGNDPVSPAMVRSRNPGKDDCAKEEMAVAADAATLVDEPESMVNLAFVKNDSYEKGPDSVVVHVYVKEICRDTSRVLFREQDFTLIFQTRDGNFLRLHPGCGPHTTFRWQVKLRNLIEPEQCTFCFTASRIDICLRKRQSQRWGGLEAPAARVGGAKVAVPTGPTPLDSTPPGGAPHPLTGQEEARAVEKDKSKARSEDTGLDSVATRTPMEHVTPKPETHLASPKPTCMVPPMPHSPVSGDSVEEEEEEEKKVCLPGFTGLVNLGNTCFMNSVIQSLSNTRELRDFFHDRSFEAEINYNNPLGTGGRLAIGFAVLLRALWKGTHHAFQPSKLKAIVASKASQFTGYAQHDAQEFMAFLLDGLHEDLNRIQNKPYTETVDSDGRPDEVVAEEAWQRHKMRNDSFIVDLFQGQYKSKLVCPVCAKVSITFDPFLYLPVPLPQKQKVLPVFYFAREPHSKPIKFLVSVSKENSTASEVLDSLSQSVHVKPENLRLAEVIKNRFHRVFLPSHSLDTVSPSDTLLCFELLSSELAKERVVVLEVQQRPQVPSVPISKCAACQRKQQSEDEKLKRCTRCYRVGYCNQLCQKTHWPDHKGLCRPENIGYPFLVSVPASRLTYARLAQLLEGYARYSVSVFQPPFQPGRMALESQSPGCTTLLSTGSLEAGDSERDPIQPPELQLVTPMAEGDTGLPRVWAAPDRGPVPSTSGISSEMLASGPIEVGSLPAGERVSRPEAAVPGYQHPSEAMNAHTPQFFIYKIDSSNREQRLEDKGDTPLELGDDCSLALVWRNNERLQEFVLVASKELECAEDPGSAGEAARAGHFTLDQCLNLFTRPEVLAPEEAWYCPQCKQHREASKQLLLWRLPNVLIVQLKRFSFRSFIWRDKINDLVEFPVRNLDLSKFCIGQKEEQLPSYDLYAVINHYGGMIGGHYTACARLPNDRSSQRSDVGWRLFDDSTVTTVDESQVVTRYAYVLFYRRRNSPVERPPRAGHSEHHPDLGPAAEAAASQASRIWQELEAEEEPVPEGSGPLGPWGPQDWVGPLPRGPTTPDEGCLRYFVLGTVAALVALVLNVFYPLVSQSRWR
Procedure, shortened: (§1)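 HEK293T lysate (495 µg per sample, in Tris/CHAPS/IGEPAL buffer with protease inhibitors) was exposed in triplicate for 3 h to fragment at 200 µM or to vehicle, then to Biotin-Ahx-Ub-VS at 0.5 µM final for 1 h. Labelled DUBs were enriched on NeutrAvidin, digested with LysC and trypsin, and analysed by diaPASEF LC-MS/MS. Spectronaut label-free quantities were normalised to the global median, and values are average log2 ratios of fragment over vehicle from an unpaired t-test. Only proteins with ≥2 unique peptides were used.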

USP22 = biological target: T2, USP22 (UniProt Q9UPT9)
T2 sequence (whole entry): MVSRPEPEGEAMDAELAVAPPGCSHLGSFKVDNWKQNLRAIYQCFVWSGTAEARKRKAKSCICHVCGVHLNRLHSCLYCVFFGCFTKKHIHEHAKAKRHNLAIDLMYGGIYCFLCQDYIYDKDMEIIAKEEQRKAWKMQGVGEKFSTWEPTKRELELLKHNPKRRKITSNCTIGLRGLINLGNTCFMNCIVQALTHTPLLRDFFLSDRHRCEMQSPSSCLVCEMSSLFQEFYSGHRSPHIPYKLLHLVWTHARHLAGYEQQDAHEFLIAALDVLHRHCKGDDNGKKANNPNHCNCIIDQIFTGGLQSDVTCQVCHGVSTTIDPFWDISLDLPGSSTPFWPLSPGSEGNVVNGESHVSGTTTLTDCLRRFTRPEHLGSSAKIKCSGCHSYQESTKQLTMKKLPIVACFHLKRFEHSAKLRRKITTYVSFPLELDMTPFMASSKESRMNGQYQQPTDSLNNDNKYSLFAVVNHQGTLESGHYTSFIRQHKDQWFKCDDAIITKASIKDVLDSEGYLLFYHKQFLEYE
Procedure, shortened: as §1

USP24 = USP24 (UniProt Q9UPU5)
Procedure, shortened: as §1

USP25 = biological target: T3, USP25 (UniProt Q9UHP3)
T3 sequence (whole entry): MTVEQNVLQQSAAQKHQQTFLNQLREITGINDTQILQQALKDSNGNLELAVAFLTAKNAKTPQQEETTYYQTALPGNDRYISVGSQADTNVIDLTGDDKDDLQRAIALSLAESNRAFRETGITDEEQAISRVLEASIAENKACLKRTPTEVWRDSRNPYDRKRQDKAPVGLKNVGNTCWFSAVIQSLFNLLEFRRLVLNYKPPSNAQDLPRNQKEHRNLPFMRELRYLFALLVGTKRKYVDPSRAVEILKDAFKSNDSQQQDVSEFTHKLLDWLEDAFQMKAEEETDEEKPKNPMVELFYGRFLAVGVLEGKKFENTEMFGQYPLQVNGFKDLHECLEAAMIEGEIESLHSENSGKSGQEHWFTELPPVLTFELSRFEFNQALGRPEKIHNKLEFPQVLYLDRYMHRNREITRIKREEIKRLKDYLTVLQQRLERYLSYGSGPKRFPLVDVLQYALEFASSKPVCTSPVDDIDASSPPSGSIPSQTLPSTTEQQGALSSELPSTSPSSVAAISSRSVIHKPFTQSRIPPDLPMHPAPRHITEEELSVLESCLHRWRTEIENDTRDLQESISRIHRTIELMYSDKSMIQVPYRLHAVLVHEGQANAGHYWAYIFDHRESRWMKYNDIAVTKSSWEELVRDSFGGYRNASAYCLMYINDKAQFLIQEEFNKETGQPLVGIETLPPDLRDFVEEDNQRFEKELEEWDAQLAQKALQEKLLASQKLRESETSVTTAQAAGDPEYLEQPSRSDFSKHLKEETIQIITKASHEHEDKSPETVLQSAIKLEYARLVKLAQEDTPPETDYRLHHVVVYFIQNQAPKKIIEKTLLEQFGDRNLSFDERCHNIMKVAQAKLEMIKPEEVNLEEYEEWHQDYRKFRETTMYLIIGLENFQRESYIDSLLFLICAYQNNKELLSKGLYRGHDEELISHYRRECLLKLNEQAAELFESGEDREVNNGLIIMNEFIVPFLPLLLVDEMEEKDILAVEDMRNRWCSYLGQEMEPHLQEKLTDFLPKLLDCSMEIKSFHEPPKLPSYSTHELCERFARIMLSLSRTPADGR
Procedure, shortened: as §1

USP28 = biological target: T4, USP28 (UniProt Q96RU2)
T4 sequence (whole entry): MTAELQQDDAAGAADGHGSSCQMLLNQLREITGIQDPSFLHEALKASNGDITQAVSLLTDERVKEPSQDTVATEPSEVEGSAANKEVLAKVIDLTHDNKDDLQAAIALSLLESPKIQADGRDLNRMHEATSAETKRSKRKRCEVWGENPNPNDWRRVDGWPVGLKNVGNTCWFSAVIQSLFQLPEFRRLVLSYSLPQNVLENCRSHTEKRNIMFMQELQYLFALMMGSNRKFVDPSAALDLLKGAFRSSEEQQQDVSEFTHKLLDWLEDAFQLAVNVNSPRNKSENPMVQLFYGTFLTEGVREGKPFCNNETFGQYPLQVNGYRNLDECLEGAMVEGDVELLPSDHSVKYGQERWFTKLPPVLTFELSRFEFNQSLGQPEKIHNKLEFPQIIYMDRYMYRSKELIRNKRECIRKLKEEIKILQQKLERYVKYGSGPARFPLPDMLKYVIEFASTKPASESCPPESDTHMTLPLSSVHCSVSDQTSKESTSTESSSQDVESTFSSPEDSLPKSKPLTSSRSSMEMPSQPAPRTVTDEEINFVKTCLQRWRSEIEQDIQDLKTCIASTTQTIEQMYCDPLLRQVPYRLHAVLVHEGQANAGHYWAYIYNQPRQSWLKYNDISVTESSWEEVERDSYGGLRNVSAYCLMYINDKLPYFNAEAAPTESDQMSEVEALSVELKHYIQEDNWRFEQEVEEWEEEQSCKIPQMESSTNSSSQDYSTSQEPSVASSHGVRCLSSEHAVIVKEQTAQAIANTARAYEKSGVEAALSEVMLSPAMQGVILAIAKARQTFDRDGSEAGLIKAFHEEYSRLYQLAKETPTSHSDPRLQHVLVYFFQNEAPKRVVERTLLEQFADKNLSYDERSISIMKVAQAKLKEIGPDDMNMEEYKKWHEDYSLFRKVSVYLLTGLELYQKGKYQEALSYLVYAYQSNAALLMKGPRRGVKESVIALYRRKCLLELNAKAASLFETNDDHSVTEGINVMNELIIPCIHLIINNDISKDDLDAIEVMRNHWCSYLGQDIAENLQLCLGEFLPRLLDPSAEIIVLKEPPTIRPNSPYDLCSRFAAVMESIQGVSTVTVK
Procedure, shortened: as §1

Measured: log2 ratio of Biotin-Ahx-Ub-VS probe labelling

USP24, sequence (Q9UPU5 whole entry): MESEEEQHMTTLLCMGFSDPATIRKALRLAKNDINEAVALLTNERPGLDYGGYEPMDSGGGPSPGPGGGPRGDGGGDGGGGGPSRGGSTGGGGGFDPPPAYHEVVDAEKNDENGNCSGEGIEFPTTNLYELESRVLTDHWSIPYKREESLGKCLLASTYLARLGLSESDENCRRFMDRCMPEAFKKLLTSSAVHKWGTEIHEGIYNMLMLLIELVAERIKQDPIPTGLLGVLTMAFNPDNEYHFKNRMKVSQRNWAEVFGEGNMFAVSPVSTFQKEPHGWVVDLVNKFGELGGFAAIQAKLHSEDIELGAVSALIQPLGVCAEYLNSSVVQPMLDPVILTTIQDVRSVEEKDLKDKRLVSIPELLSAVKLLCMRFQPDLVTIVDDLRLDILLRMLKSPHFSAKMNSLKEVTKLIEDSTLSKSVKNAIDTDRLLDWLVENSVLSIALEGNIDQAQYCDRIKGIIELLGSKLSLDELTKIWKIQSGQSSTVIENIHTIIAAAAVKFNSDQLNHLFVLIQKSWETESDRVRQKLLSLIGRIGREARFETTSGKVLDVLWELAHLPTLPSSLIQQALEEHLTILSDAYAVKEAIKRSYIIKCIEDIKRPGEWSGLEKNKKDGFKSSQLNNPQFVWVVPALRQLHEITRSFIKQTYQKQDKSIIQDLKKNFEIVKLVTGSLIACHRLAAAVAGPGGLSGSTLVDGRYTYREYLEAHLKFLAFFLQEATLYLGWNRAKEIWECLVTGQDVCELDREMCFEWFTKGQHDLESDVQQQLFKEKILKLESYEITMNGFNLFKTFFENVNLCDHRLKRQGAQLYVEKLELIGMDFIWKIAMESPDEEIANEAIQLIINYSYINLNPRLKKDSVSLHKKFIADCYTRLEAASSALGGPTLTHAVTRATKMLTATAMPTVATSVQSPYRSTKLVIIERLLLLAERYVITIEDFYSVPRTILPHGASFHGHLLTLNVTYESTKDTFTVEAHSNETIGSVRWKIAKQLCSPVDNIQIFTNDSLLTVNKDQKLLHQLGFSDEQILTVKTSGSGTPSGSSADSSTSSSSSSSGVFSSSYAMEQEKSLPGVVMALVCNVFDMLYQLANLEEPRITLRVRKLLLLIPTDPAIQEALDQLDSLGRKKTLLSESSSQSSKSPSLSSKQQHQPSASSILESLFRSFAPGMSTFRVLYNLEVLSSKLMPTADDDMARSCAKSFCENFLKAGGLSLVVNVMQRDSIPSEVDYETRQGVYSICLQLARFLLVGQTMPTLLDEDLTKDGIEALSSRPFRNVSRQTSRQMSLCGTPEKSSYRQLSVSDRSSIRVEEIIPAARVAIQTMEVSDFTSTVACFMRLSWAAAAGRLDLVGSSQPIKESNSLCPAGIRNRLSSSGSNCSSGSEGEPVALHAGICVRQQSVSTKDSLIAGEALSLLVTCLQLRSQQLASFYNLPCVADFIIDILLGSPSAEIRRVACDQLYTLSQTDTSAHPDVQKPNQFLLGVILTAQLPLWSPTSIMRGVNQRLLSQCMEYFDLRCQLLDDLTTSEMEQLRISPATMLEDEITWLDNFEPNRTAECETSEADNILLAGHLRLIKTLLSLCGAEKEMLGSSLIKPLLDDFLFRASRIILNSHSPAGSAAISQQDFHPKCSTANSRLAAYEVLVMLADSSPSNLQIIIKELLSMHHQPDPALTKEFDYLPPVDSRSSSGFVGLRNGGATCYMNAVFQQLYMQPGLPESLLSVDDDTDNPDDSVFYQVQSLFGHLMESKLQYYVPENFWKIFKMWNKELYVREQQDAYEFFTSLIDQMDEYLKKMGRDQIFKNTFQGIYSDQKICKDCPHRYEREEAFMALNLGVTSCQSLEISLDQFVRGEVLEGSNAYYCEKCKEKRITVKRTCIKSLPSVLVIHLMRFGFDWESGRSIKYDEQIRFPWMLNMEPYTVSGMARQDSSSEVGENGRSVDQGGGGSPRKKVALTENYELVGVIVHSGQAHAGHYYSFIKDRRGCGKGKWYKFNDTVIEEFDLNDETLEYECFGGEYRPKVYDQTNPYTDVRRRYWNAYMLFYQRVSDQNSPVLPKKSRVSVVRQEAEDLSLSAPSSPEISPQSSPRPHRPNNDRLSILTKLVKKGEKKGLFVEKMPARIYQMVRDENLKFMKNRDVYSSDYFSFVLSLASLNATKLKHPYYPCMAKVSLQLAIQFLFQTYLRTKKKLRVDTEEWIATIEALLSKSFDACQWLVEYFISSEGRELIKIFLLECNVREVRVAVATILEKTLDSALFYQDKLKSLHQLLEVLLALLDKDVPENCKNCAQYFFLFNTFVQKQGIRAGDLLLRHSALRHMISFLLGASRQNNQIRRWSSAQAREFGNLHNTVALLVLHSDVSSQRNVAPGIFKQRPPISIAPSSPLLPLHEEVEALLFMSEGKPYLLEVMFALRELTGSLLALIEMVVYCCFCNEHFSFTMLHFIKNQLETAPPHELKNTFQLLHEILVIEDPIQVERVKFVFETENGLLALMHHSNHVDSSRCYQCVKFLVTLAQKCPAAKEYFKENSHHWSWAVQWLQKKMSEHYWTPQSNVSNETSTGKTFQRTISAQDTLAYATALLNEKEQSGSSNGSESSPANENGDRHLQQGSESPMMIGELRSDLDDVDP

CCC(NC(=O)CCl)c1ccc(Cl)cc1 (stereo not given)
inactive: USP19 -0.0763 | USP22 -0.735 | USP24 -0.327 | USP25 -0.24 | USP28 -0.504

— the supplement of paper PMC11732987, “Enantioselective OTUD7B fragment discovery through chemoproteomics screening and high-throughput optimisation” (Communications Chemistry, 2025)
